# Residue numbers refer to the chain shown, from its start.
# Target: T1, SALL4 ZFC4 R900W (HT-SELEX) (Mus musculus, UniProt Q8BX22 870-940, R900W)
# T1 sequence: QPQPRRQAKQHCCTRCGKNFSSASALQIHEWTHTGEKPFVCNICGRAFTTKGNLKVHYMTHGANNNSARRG
# Assay: HT-SELEX; high values mean tight binding
# Details: protein: recombinant; vector His6-GST; dsDNA, one strand shown
# How it was run: (§1)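 In triplicate selections of up to 6 cycles, purified recombinant mouse SALL4 zinc finger cluster 4 (residues 870–940, 1 µg) was incubated 10 min at room temperature with library DNA (1.5 µg, then 200 ng) in 100 µl of 10 mM Tris–HCl pH 7.5, 50 mM NaCl, poly(dI-dC) and DTT, and complexes were captured on Ni2+ beads, washed and PCR-amplified. Sequencing was done on MiSeq with scanning for 6-mers. The binding signal is each canonical k-mer's read fraction, reported as fold change against the initial random library.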
row,Sequence,binding signal
1,AGAGAG,1.09 ± 0.0215 fold-change vs cycle 0
2,AGCAGA,0.815 ± 0.0131 fold-change vs cycle 0
3,CAAGTG,0.902 ± 0.026 fold-change vs cycle 0
4,TATATA,2.55 ± 0.233 fold-change vs cycle 0
5,ACCTAG,0.986 ± 0.0422 fold-change vs cycle 0
6,AGCAAC,0.736 ± 0.0162 fold-change vs cycle 0
7,CAATTC,1.29 ± 0.063 fold-change vs cycle 0
8,AGTAGA,1.54 ± 0.0844 fold-change vs cycle 0
9,ATAGAA,2.13 ± 0.133 fold-change vs cycle 0
10,AAGTAT,2.14 ± 0.158 fold-change vs cycle 0
11,CCTCCC,0.372 ± 0.0347 fold-change vs cycle 0
12,ACTTGG,0.907 ± 0.0234 fold-change vs cycle 0
13,GGTGAC,0.526 ± 0.0318 fold-change vs cycle 0
14,AGAGTG,0.925 ± 0.0332 fold-change vs cycle 0
15,ACAAGC,0.707 ± 0.0111 fold-change vs cycle 0
16,ATCCCA,0.976 ± 0.0258 fold-change vs cycle 0
17,AGATCC,0.949 ± 0.0348 fold-change vs cycle 0
18,ATAGAT,2.05 ± 0.124 fold-change vs cycle 0
19,CTGGAC,0.495 ± 0.0552 fold-change vs cycle 0
20,ACGGGA,0.506 ± 0.0223 fold-change vs cycle 0

# Target: T2, SALL4 ZFC4 G921D (HT-SELEX) (Mus musculus, UniProt Q8BX22 870-940, G921D)
# T2 sequence: T1 sequence with W31R, G52D
# Assay: HT-SELEX; high values mean tight binding
# Details: protein: recombinant; vector His6-GST; dsDNA, one strand shown
# How it was run: as §1
row,Sequence,binding signal
1,ACTACG,0.821 ± 0.0676 fold-change vs cycle 0
2,ATCGCA,0.667 ± 0.0619 fold-change vs cycle 0
3,TGTAAA,1.7 ± 0.134 fold-change vs cycle 0
4,GAGTGC,0.554 ± 0.055 fold-change vs cycle 0
5,ATGAAA,1.79 ± 0.147 fold-change vs cycle 0
6,ATGTCG,0.73 ± 0.0508 fold-change vs cycle 0
7,TGAACA,1.36 ± 0.0684 fold-change vs cycle 0
8,AATCTG,1.25 ± 0.0941 fold-change vs cycle 0
9,ACCTCG,0.604 ± 0.0431 fold-change vs cycle 0
10,AGGAGG,0.762 ± 0.023 fold-change vs cycle 0
11,ACGCTA,0.754 ± 0.0468 fold-change vs cycle 0
12,ACACCG,0.5 ± 0.0673 fold-change vs cycle 0
13,GAGTCA,0.993 ± 0.0145 fold-change vs cycle 0
14,ATAGAC,1.3 ± 0.09 fold-change vs cycle 0
15,AAGAGT,1.48 ± 0.0973 fold-change vs cycle 0
16,GGATTA,1.38 ± 0.0744 fold-change vs cycle 0
17,CCTAAC,1 ± 0.0113 fold-change vs cycle 0
18,AAACAG,1.23 ± 0.0148 fold-change vs cycle 0
19,AGTAGC,0.856 ± 0.0498 fold-change vs cycle 0
20,CTATAC,1.37 ± 0.0569 fold-change vs cycle 0

row,Sequence,binding signal
1,AGAGAG,1.14 ± 0.0249 fold-change vs cycle 0
2,AGCAGA,0.857 ± 0.0135 fold-change vs cycle 0
3,CAAGTG,0.944 ± 0.0555 fold-change vs cycle 0
4,TATATA,2.17 ± 0.291 fold-change vs cycle 0
5,ACCTAG,1.04 ± 0.0407 fold-change vs cycle 0
6,AGCAAC,0.849 ± 0.0333 fold-change vs cycle 0
7,CAATTC,1.25 ± 0.0527 fold-change vs cycle 0
8,AGTAGA,1.41 ± 0.124 fold-change vs cycle 0
9,ATAGAA,1.83 ± 0.226 fold-change vs cycle 0
10,AAGTAT,1.87 ± 0.204 fold-change vs cycle 0
11,CCTCCC,0.467 ± 0.0525 fold-change vs cycle 0
12,ACTTGG,0.936 ± 0.0313 fold-change vs cycle 0
13,GGTGAC,0.642 ± 0.0609 fold-change vs cycle 0
14,AGAGTG,0.97 ± 0.0268 fold-change vs cycle 0
15,ACAAGC,0.798 ± 0.0212 fold-change vs cycle 0
16,ATCCCA,0.979 ± 0.0303 fold-change vs cycle 0
17,AGATCC,1.045 ± 0.00383 fold-change vs cycle 0
18,ATAGAT,1.86 ± 0.167 fold-change vs cycle 0
19,CTGGAC,0.584 ± 0.0722 fold-change vs cycle 0
20,ACGGGA,0.583 ± 0.0299 fold-change vs cycle 0

# Reference: publication PMC9838217, “Structure of SALL4 zinc finger domain reveals link between AT-rich DNA binding and Okihiro syndrome”
